In the library only some 7.9% were active in any assay of this set; here they are far more common.
HCV inh = inhibitors of hepatitis C virus infection; Huh7.5.1 HCVcc-Cre infection, luciferase reporter, 44 h; Potency, µM (highest dose often 41.8 µM), inactives show top-dose activity change, negative = inhibition, actives largely listed as inhibitors; 340,000 compounds, 3.4% hits; AID 651820; active = well fitted inhibition curve with a large enough effect; inconclusive = small, poorly fitted or top-dose-only effect, or another doubt; inactive = no such curve, though single readings can be large or run the other way; note: potency is the fitted concentration of half-maximal effect
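Compounds are dispensed onto cells plated 4 h earlier at 1,000 per well, with HCVcc-Cre virus (about 0.5 moi) added next. Following 44 h of culture, luminescent signal is measured for 15 sec after 15 min with substrate at room temperature.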
FMDV inh = foot and mouth disease virus antiviral activity | FMDV antiviral cell-based qHTS | Potency, µM (series often up to 57.9 µM), inactives show top-dose activity change, negative = inhibition, most hits filed as inhibitors | 410,000 compounds, 1.2% hits | AID 1159524; calls by dose curve; tested in HEK293T cells; note: read-out not given here; potency is the fitted concentration of half-maximal effect; nearly all actives have a fitted effect of over 45% in size
LASV entry inh = inhibitors of Lassa virus binding or cell entry | Potency, µM (top dose mostly 37.9 µM), without a hit: at the top dose activity change, negative = inhibition, hits mostly inhibitors | 300,000 compounds, 1.2% hits | AID 540256 | Lassa virus pseudotype entry inhibition, cell reporter; calls by dose curve; tested in HEK293 cells; note: potency is the fitted concentration of half-maximal effect; nearly all actives have a fitted effect of over 50% in size
MARV entry inh = inhibitors of Marburg virus binding or cell entry | Marburg virus pseudotyped entry inhibition, cell reporter | Potency, µM (highest dose often 37.8 µM), for inactives: at the highest dose activity change, negative = inhibition, most hits filed as inhibitors | 300,000 compounds, 1.8% hits | AID 540276; calls by dose curve; tested in HEK293 cells; note: potency is the fitted concentration of half-maximal effect
HCMV antiviral = inhibitors of human cytomegalovirus. HFF cells, HCMV-luciferase reporter, 72 h; active compounds read low. 410,000 compounds, 4.5% hits. activity change, negative = inhibition, % at 57.5 µM; in the data active = activity change below about -60%; inconclusive = no clear call, values can overlap the other calls; inactive = above about -39%
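Human foreskin fibroblasts infected with luciferase-reporter HCMV at MOI 1 PFU/cell, compounds at two doses. Luciferase measured 72 h post infection; normalized to buffer-only basal and Salinomycin (10uM) controls.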
The depositor's hits bear a star; ? = inconclusive; . = no result given; ! = not confirmed by another sample; [ ] = another dose, or the depositor's remark. % is set by controls: 0 for no effect and ±100 for the full control effect.

SMILES	HCV inh	FMDV inh	LASV entry inh	MARV entry inh	HCMV antiviral
O=C(NCc1nnnn1-c1ccc(F)cc1)c1ccc([N+](=O)[O-])o1	?	-20%	2%	?	?
COc1cccc2cc(-c3cc(=O)oc4ccc(OC(=O)N(C)C)cc34)oc12	11µM*	-28%	16%[46.1 µM]	-1%[46.1 µM]	-19
COc1ccc2oc(=O)cc(-c3cc4cccc(OC)c4o3)c2c1	-8%	-26%	2%[46.1 µM]	16%[46.1 µM]	33
C=CCOC(=O)C(C(C)=O)[C@@H](NC(=O)OC)c1ccc(Cl)cc1 (stereo partly drawn)	.	.	.	-10%[14.2 µM]	.
Cc1ccc(NC2=C(N3CCCCC3)C(=O)c3ccccc3C2=O)cc1	-5%	.	?	?	-103*
CN(C)S(=O)(=O)c1cccc(C(=O)NC2CCSc3ccccc32)c1 (stereo not drawn)	-4%	18%	2%[46.1 µM]	18%[46.1 µM]	-11
CCOc1ccc(C(=O)OC(C)CN2CCN(C)CC2)cc1 (stereo not drawn)	1.8µM*	11%	-6%	-2%	75
CC(=O)COc1ccc2oc(=O)cc(-c3cc4ccccc4o3)c2c1	14µM*	-17%	.	.	-11
O=C1N=C(N2CCOCC2)S/C1=C\c1ccccc1OS(=O)(=O)c1ccccc1	-8%	-1%	.	.	?
O=c1nc2n(c3ccc([N+](=O)[O-])cc13)CCCCC2	21%	4%	1%	12%[46.1 µM]	94
Cc1c(C(=O)NCc2cccnc2)oc2ccc(S(=O)(=O)N3CCCCCC3)cc12	11µM*!	-29%	-15%	-6%	-20
COc1cc(O)cc2c1C(=O)O[C@@H](C)CCCC(=O)CCCCC2	7%	-11%	.	.	?
O=CN1CCc2c([nH]c3ccccc23)C1c1cccc2cccnc12 (stereo not drawn)	.	-15%	.	.	.
O=C(O)c1cccc2c1C(=O)c1ccccc1-2	21%	0%	12%	4%[46.1 µM]	35
C[C@H]1CC[C@H]2C(=O)N[C@H](Cc3ccccc3)C(=O)N2[C@H]1c1ccccc1	.	.	.	-17%[14.2 µM]	.
COc1ccc(/C(O)=C2\C(=O)C(=O)N(Cc3ccco3)[C@@H]2c2cccs2)cc1	.	.	.	-1%	.
COc1ccc(C2(CNC(=O)c3ccc(OC)c([N+](=O)[O-])c3)CCCCC2)cc1OC	-30%	?	-10%	-34%	50
COCCOCCOCCC(=O)N[C@@H]1C[C@@H]2CC[C@@]1(C)C2(C)C	.	.	.	-1%	.
Cc1ccc(C(=O)Nc2ccccc2N2CCCCC2)o1	?	?	.	.	-61*
CCC(=O)N1CCc2cc(Br)cc(S(=O)(=O)NCCCN(C)Cc3ccccc3)c21	23%	2%	18%	?	-67*
COc1ccc2c(c1)C(n1ccc3ccccc31)C(=O)N2Cc1ccc(C(F)(F)F)cc1 (stereo not drawn)	.	.	.	.	27
CCCCN=C1NC(=O)C(CC(=O)NCCc2ccc(OC)cc2)S1 (stereo not drawn)	5%	-3%	.	.	19
Fc1ccc(Nc2ncnc3sc4c(c23)CCC4)cc1	3.2µM*	-24%	.	2%	?
CCSC1(SCC)N=C(N)C2(C#N)C(c3ccc(F)cc3)C12C#N (stereo not drawn)	1%	14µM*	?	?	-107*
O=C(Nc1cccc(F)c1)[C@H](CSCc1ccccc1)N1Cc2ccccc2C1=O	.	10%	0%[46.1 µM]	?	5
SMILES	HCV inh	FMDV inh	LASV entry inh	MARV entry inh	HCMV antiviral
Cc1ccc(S(=O)(=O)c2nc(-c3cccc(C)c3)oc2N2CCN(c3ccccc3)CC2)cc1	.	0%	?	18%[46.1 µM]	-1
Cc1ccc(Nc2nc(-c3ccc(O)c(O)c3)cs2)nc1	?	-8%	-10%	?	-7
COc1ccc(NC(=O)CCS(=O)(=O)c2nc(-c3cccs3)cc(C(F)(F)F)n2)cc1	.	?	?	?	-101*
C[C@H](NC(=O)C[C@@H]1C=C[C@@H](NC(=O)CN2CCOCC2)[C@@H](CO)O1)c1ccccc1	.	-17%	.	.	-14
O=C(NCCCn1ccnc1)C(=O)NCc1ccc(Cl)cc1	13%	0%	0%	20%[46.1 µM]	17
CCn1c(=O)cc(C(=O)OC)sc1=Nc1ccc(F)c(F)c1	13µM*	32µM*	.	.	146
O=C1c2ccccc2-c2cccnc21	-3%	6%	.	.	-104*
Cc1cc(C)nc(NC(=O)c2ccc(C)o2)n1	5%	-29%	.	.	-98*
CC(C)Oc1ccc(Nc2cc3[nH]c(-c4cccc(F)c4)cc3cn2)cc1	.	.	.	.	-30
O=C(O)c1ccc(Cn2cc(/C=C\[N+](=O)[O-])c3ccccc32)o1	-7%	-12%	.	.	26
CCN(CC)c1ccc(C2Nc3cccc4cccc(c34)N2)c(O)c1	11µM*	33%	-2%	?	46
Nc1ccc(-n2c(N)c(C(=O)NCc3ccc4c(c3)OCO4)c3nc4ccccc4nc32)cc1	2.5µM*	?	-6%	?	-5
Cc1nn(Cc2ccccc2)c(Cl)c1C(=O)Nc1ccc(OC(F)(F)F)cc1	-28%	-26%	-22%	-1%	-69*
CCCCNC(=O)c1ccccc1Cl	10%	0%	27%	15%	-107*
Cc1c(CCOC(=O)C23CC4CC(CC(C)(C4)C2)C3)sc[n+]1Cc1ccccc1	-2%	16µM*	?	?	17
Cc1ccc(NC(=S)/C(C#N)=C2/Nc3ccccc3S2)cc1	.	?	.	.	-79*
CC1(O)CCN2C(=O)CCc3cccc1c32 (stereo not drawn)	-11%	-18%	.	.	-61*
Cc1[nH]c2ccccc2c1C(=O)CSc1nc2cc(S(=O)(=O)N3CCCCC3)ccc2o1	7.1µM*	-27%	?	7.3µM*	-39
CCN(CC)CC(O)c1cccn1-c1ccc(CNC(=O)NC(C)C)cc1 (stereo not drawn)	18%	-3%	-7%	-5%	-66*
Cc1ccc(C2=NN(S(=O)(=O)c3ccccc3)C(c3ccco3)C2)cc1 (stereo not drawn)	13µM*	-27%	.	.	?
Cc1ccc(-c2nn(-c3cccc([N+](=O)[O-])c3)c3c2cnc2ccc(F)cc23)cc1	.	15%	-16%[46.1 µM]	.	6
CC(=O)Nc1cccc(NC(=O)CSc2cn(CC(=O)N3CCCCCC3)c3ccccc23)c1	.	-22%	-29%[46.1 µM]	.	-24
O=C(Nn1c(-c2ccc(Br)cc2)nc2ccccc2c1=O)c1ccncc1	4%	-11%	15%	-10%[46.1 µM]	-15
CC(=O)c1c(C)[nH]c(C(=O)OCc2nnc(-c3ccc([N+](=O)[O-])cc3)o2)c1C	?	?	-6%	?	95

Screens from PubChem BioAssay.
